RORgamma inh = qHTS for inhibitors of ROR gamma transcriptional activity; Drosophila S2 Gal4-RORgamma UAS-luciferase reporter, 20 h; 5.4% of 310,000 active; Nuclear receptor ROR-gamma (Mus musculus), P51450; Potency, µM (top dose mostly 53.6 µM), hits mostly inhibitors; also: nearly all actives have a fitted effect of over 60% in size
Target sequence (P51450 whole entry, looked up, the tested form may be a part): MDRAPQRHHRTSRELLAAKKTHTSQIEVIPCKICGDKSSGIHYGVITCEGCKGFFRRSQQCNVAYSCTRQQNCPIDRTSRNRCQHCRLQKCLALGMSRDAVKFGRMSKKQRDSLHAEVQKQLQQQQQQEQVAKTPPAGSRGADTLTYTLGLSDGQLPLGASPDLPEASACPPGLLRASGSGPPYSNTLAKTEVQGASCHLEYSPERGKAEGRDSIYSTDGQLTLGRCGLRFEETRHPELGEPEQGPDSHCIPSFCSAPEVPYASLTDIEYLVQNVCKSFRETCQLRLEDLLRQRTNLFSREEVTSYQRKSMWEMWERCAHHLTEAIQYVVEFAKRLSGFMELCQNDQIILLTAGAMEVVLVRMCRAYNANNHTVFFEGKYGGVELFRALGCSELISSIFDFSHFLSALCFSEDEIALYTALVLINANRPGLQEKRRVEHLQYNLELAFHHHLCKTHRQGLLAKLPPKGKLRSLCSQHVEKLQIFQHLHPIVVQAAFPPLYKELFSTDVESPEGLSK
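Using a luciferase readout, inhibitors were identified by reduced reporter activity in Drosophila cells coexpressing a copper-inducible Gal4–ROR gamma fusion and UAS-driven Photinus luciferase, incubated 20 hr after 700 uM copper sulfate.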
MCF10A rerep = A quantitative high throughput screen for small molecules that induce DNA re-replication in MCF 10a normal breast cells; MCF 10A DNA re-replication, Hoechst nuclear intensity, 48 h; Potency, µM (doses to about 46.1 µM), hits mostly activators; 2.9% of 350,000 active; also: nearly all actives have a fitted effect of over 50% in size
SW480 rereplic = A quantitative high throughput screen for small molecules that induce DNA re-replication in SW480 colon adenocarcinoma cells. SW480 DNA re-replication, Hoechst DNA content imaging, 48 h. Potency, µM (doses to about 46.1 µM), usual class: activators. 1.8% of 340,000 active; also: nearly all actives have a fitted effect of over 55% in size
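Treated cells incubate 48 hr (37 C, 5% CO2), are stained 40 min with Hoechst, and nuclear fluorescence is enumerated; a rise in nuclei with high DNA signal marks re-replication.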
KB-3-1 tox = qHTS assay for MDR1-selective chemotherapeutics: Primary screen using the parental adenocarcinoma cell KB-3-1; KB-3-1 viability, CellTiter-Glo ATP luminescence, 72 h; 1.4% of 400,000 active; Potency, µM (titrated, usually from 46.1 µM), hits mostly cytotoxic; AID 1347075, 2019; also: nearly all actives have a fitted effect of over 60% in size
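Cells are dispensed, compounds pinned in, plates held at 37 °C for 72 h, then CellTiter-Glo is added and luminescence read after 10 minutes. Cell line: parental KB-3-1 in phenol-red-free DMEM, 10% FBS.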
KB-V1 MDR tox = qHTS assay for MDR1-selective chemotherapeutics: Primary screen using the drug-selected MDR subline cells KB-V1. KB-V1 MDR cells viability, CellTiter-Glo, 72 h. Potency, µM (doses to about 46.1 µM), hits mostly cytotoxic. 3.4% of 400,000 active; also: nearly all actives have a fitted effect of over 60% in size
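Readout: CellTiter-Glo luminescence, 10 min after addition. Cells: KB-V1 MDR subline, 72 h at 37 degrees C with compound. Analysis: corrected, normalized data fitted to concentration-effect curves.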
VP16 counter = VP16 counterscreen qHTS for inhibitors of ROR gamma transcriptional activity; 3.5% of 310,000 active; Drosophila S2 Gal4-VP16 UAS-luciferase, luminescence, 20 h; Potency, µM (doses to about 53.6 µM), hits mostly inhibitors;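 also: Gal4-VP16 expression switched on by copper sulfate through the metallothionein promoter; nearly all actives have a fitted effect of over 50% in size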
A number is an active result; i = inactive; ? = inconclusive; nt = no result shown; ! = a repeat was not active; [ ] = dose if it differs, or a comment. Most compounds without a hit are left out; they make up all but 10% or so of the library. Calls follow the shape of the dose curve; as a rule, active = well fitted curve in the direction sought with a large enough effect; inconclusive = small, poorly fitted or top-dose-only effect, or another doubt; inactive = no such curve, though single readings can be large; an effect the other way counts as inactive or inconclusive.

SMILES	RORgamma inh	MCF10A rerep	SW480 rereplic	KB-3-1 tox	KB-V1 MDR tox	VP16 counter
Oc1c(CN2CCN(c3ccccn3)CC2)cc(Cl)c2cccnc12	0.447µM	?	7.31µM	?	5.17µM	?
N#Cc1c(-c2ccccc2Cl)cc(-c2ccccc2)[nH]c1=S	i	nt	nt	nt	nt	i[10 µM]
CN1CCN(c2ccc(NC(=O)c3cccs3)cc2)CC1	?	i	?	i	i	?
O=S(=O)(Nc1ccc(O)c(Sc2nc3ccccc3s2)c1)c1ccc(F)cc1	i	?	i	i	i	?
COc1ccc(OC)c(Nc2cc(-c3ccccc3)nc(N)n2)c1	?	0.651µM	2.59µM	1.03µM	1.3µM	i
C[C@@H](c1ccccc1)N1C(=O)[C@@H]2[C@H]3C(=CC[C@H]2C1=O)C(=O)[C@H]1O[C@H]1[C@H]3O	3.5µM	nt	nt	nt	nt	?
CCOC(=O)c1nnn(-c2nonc2N)c1CN1CCc2ccccc2C1	i	i	i	i	?	i
Cc1cc(Cl)ccc1OCc1n[nH]c(=S)n1C1CCCCC1	0.79µM	26µM	i	i	i	2.5µM
COc1ccc(-n2ncc3c(N4CCC(C)CC4)ncnc32)cc1	8.91µM	i	i	?	i	?
Nc1c(C(=O)NC2CCCC2)c2nc3ccccc3nc2n1N	i	?	i	i	i	i
CC1CCN(S(=O)(=O)c2cc(C(=O)N3CCN(c4ccccc4)CC3)ccc2Br)CC1	nt	nt	nt	i	?	nt
CC(=O)c1cc(-c2ccccc2)n(CCC(=O)NC(C)c2ccccc2)c1C (stereo not given)	nt	nt	nt	i	i	nt
O=C(Nc1nnc(C2=COCCO2)o1)c1ccc(F)cc1	0.89µM	i	?	i	i	0.79µM
Cc1ccc(S(=O)(=O)/C(=C/Cl)NC(=O)c2ccccc2)cc1	?	4.11µM	13µM	13µM	i	?
Cc1ccc(CNC(=O)C(=O)NCC(c2cccs2)S(=O)(=O)c2cccs2)cc1 (stereo not given)	nt	nt	nt	i	i	nt
COCCn1c(=S)[nH]c2cc(C(=O)N3CCC(C(N)=O)(N4CCCCC4)CC3)ccc2c1=O	i	i	i	i	i	i
COc1ccccc1N1CCN(Cc2cc(Br)c(O)c3ncccc23)CC1	1.12µM	?	5.17µM	?	?	1.41µM
Cc1cccc(NC(=O)C(=O)NCC2CCCN2S(=O)(=O)c2cccs2)c1 (stereo not given)	nt	nt	nt	i	?	nt
COc1ccccc1CNc1ncnc2ccc(-c3ccc(N(C)C)cc3)cc12	i	nt	nt	nt	nt	i
O=C(Oc1c(CN2CCOCC2)cc(Cl)c2cccnc12)c1ccccc1Cl	0.708µM	?	i	?	?	3.55µM
Cc1nnc(NC(=O)CSc2nnc(CCc3nc4ccccc4[nH]3)n2C)s1	i	i	i	i	i	i
ON=Cc1ccnc2ccccc12	nt	nt	nt	i	i	nt
O=C(O)c1ccc(N/N=C/c2cc3ccccc3nc2Cl)cc1	?	8.2µM	?	i	i	?
COc1ccccc1CNc1cc(-c2ccccc2)nc2nncn12	nt	nt	nt	i	i	nt
Fc1ccc(CSc2nc3ccccc3[nH]2)cc1	i	i	i	i	i	i
SMILES	RORgamma inh	MCF10A rerep	SW480 rereplic	KB-3-1 tox	KB-V1 MDR tox	VP16 counter
COc1ccc(/C=N/Nc2ccc(C(=O)O)cc2)cc1Br	39.8µM	i	?	i	i	i
N#CC1C(=O)NC(c2ccccc2)=CC1c1ccccc1 (stereo not given)	nt	i	?	i	i	nt
O=C(OCc1ccccc1F)c1cc(S(=O)(=O)N2CCCCC2)ccc1N1CCOCC1	nt	nt	nt	i	i	nt
O=[N+]([O-])c1ccc(NN=Cc2ccccc2O)nc1	nt	?	2.6µM	i	i	nt
N=C1N(/N=C/c2ccccc2)C(=Nc2ccccc2)C(=S)N1c1ccccc1	4.5µM	i	i	i	i	5µM
Cc1cccc(-c2nnn3c2nc(NCc2ccccc2)c2ccccc23)c1	nt	nt	nt	i	i	nt
O=C(CSc1ccc(-c2ccccc2)nn1)N1CCN(c2ccccc2)CC1	?	i	i	i	i	?
O=C(c1ccccc1)N1CCC(c2nc(-c3ccc(S(=O)(=O)N4CCOCC4)cc3)no2)CC1	?	i	i	i	?	?
Cc1onc(-c2ccccc2)c1C(=O)OCCOc1cccc(Cl)c1	i	21µM	6.5µM	?	i	i
COc1ccc(C(=O)N/N=C/c2c[nH]c3ccccc23)cc1	i	i	?	i	i	i
Cc1ccccc1CNC(=O)c1ccc2nc([C@@H]3O[C@H](CO)[C@H](O)[C@H](O)[C@H]3O)[nH]c2c1	nt	nt	nt	i	i	nt
Cc1ccc(S(=O)(=O)N/N=C\c2cc3c(cc2Br)OCO3)cc1	?	4.61µM	?	i	i	i
Cc1ccc(NC(=O)NNC(=O)COc2ccc(Cl)cc2)cc1	nt	i	i	i	i	nt
COc1cc(/C=N/n2c(C3CCCCC3)n[nH]c2=S)cc(OC)c1O	i	i	i	i	i	i
CCc1cc(=O)oc2c(C)c(OS(C)(=O)=O)ccc12	nt	i	i	i	4.1µM	nt
C=C1C(=O)C2=CC1CCC(=O)C1(C)CCC(OC(C)=O)C(C)(C)C1CC2O (stereo not given)	nt	9.2µM	2.1µM	8.2µM	6.5µM	nt
Cn1nnc2cc(NC(=O)Nc3ccccc3F)ccc21	nt	nt	nt	i	i	nt
CC1=CC(C)(C)N(C(=O)CN2C(=O)c3ccccc3C2=O)c2ccccc21	i	i	i	i	?	i
Cc1cccc(/C(N)=N/OC(=O)c2ccc(Br)o2)c1	12.6µM	i	i	i	i	?
O=C(COc1cccc(Cl)c1)N1CCC(c2nc3ccccc3s2)CC1	nt	nt	nt	i	i	nt
CC1(OC(=O)C2CCCC2)C(=O)C=C2C=C(c3ccsc3)N(C3CCCCC3)C=C2C1=O (stereo not given)	i	i	i	21µM	i	i
CCCCCCSc1ccc(-c2nc3cnccn3c2NCCCC)cc1	nt	?	21µM	i	i	nt
COc1ccc(Cc2nnc(N/N=C/c3ccc(C)o3)[nH]c2=O)cc1	11.2µM	i	i	i	i	i
CC(C)CC1Nc2ncnc(N3CCN(c4ccccn4)CC3)c2N(Cc2ccc(Cl)cc2)C1=O (stereo not given)	nt	i	i	?	23.1µM!	nt
CC(=O)Nc1nnc(-c2ccc3c(c2)CCCC3)o1	7.1µM	i	i	i	i	3.5µM
O=c1c2ccccc2nc2c3ccccc3c(NCCN3CCOCC3)nn12	13µM	nt	nt	nt	nt	20µM
COc1ccc(CNc2nc3ccccc3n2C)c(OC)c1	i	i	i	?	?	i

Screening data: PubChem, National Center for Advancing Translational Sciences (NCATS)
